# Data from the supplement of paper PMC11417369.
# ± gives the standard deviation of the averaged measurements. In all, about 25,000 sequences were measured (“ln(normalized median fluorescence intensity)”: median about 10, highest 2% from about 12 on). Shown is part of a subset that was picked to be rich in the highest values.
# Test system: PfAP2-G AP2 domain (GST-tagged)
# Experiment: gcPBM binding intensity (ln(normalized median fluorescence intensity)); higher = stronger DNA binding
# How it was run: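 Plasmodium falciparum DNA-binding domains carrying a GST tag were expressed in E. coli and applied for 1 h, at about 25 μg on average, to an Agilent 4 × 180k array. The array held primer-extended double-stranded 36-bp intergenic genomic probes together with negative controls, and binding took place in 1× PBS with 1% milk, 0.2 mg/ml BSA, 0.5% salmon testes DNA and 0.03% Triton X-100. An Alexa488 anti-GST antibody detected bound protein, and the array was scanned at 488 nm. Binding intensity is taken as the highest Masliner-normalised natural-log median intensity across replicate spots of either probe orientation.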
row,Sequence,gcPBM binding intensity (ln)
1,ATAGTTATTTTATAGCGTACACAATAAATATATAAA [XGTACX_site4445],11.7 ± 1.1
2,TAAAAAATAAATATATGTACGCAATAAATGTGTTAA [XGTACX_site4043],11.6 ± 1.1
3,ATGTTGTGTATATATACACACATACATATATATATA [CACACA_site8461],10.4 ± 0.43
4,ATAAAGAAAAGGAACACACAAATATGTAAATATGTA [CACACA_site6356],10.06 ± 0.085
5,TATATATATATATATGCATGTACATATATTTGTTAT [TGCATGCA_site379],11.1 ± 0.42
6,CACACCCACAAAAACACACACAAAGGTGTTCTTATA [CACACA_site1293],10 ± 0.13
7,ACTTCAAAAATAAACTGTACGTAAAAAAAAAAAAAA [XGTACX_site795],11.5 ± 1
8,CATTATTATTAACATACACACGTGTTATATACCCCC [CACACA_site9365],11 ± 0.61
9,AATAGTTATTCCAGGTGTACATAACATATAATTTAC [XGTACX_site1340],11.5 ± 0.95
10,TTATTGTACTTGCTCGCATGCAATAAAAATATATTA [TGCATGCA_site580],11.2 ± 1.1
11,TCTTCATTTTTATGTGCATGTAAAATTTTTTTTTTT [TGCATGCA_site963],10.2 ± 0.19
12,ATTTTTTTTTTTATGTGTACATATATTTTTTTAATT [XGTACX_site7921],11.6 ± 0.97
13,TACATTGTATACATATGTACACATATATATATATAT [XGTACX_site6174],11.5 ± 0.71
14,TGGTGTTTTTTTTAATGTACTTATAAAATAATACAT [XGTACX_site6574],11.4 ± 0.83
15,AAAGTATAAATAAATACACACATATTTATTTATATA [CACACA_site7375],9.96 ± 0.2
16,TTGGATGATTAAGGGGGACACACGTTTATATATTTA [CACACA_site338],11.4 ± 0.79
17,ATATATATCGGACACACACACATGTTTTAAAACTAT [CACACA_site4218],10.9 ± 0.64
18,ATTATAACACCTCCCCCCCTTTTTTTATGAAGACCA [CACACA_negctrl_site1043],11.8 ± 0.86
19,GTATATATGTATATGTGTACACATATTCTTAACTCA [XGTACX_site309],11.6 ± 0.89
20,TATTTTTATAAAAACTGTACATAATAAATAAAAATA [XGTACX_site4743],11.1 ± 0.62
21,GGCAAATTTATTATACCCACATACATACATACATAC [XGTACX_negctrl_site186],10.8 ± 0.62
22,TAATAATAAAAAATACGTACATATTATTTATATATG [XGTACX_site853],11.4 ± 0.76
23,TAAGTATAAAAAAATAGTACAATTATGAAATATCGT [XGTACX_site2529],11.2 ± 0.71

row,Sequence,gcPBM binding intensity (ln)
1,ACGTATGTATATTACACACATACATATTATTCACTA [CACACA_site204],10.1 ± 0.16
2,ATATATATATATATATGTACACATATATTTCTTTTC [XGTACX_site3443],11.4 ± 0.91
3,CTTTATAATATTTGTTGTACACAAATATAACATATT [XGTACX_site709],11.6 ± 1.1
4,ATATACTATATTTTAACACACAAAAAAAAAAAATAT [CACACA_site1091],9.985 ± 0.035
5,ATAAATTTTTAAACAGCACACATAAATATAATATAT [CACACA_site8691],10.06 ± 0.064
6,CCTCCCATTTTTACACGTACACATTTAAAATAGACT [XGTACX_site5640],11.7 ± 1.1
7,ATATATGTGTATGTATGTACTTATATTTTTTTTTAT [XGTACX_site1733],11.2 ± 0.78
8,TAATATATTAATATATGTACGTATTTTTATTAATAT [XGTACX_site5346],11.6 ± 0.93
9,TTATATACATAAAAATGTACTTTTTATAAAATATAT [XGTACX_site8281],11.2 ± 1
10,TATATTTATAACAACACACACAGATCATAAAACTGC [CACACA_site7086],10.2 ± 0.12
11,AATTGTACGTAGGGGTATAAAAGCTTAAAAATGGGG [CACACA_negctrl_site1392],11.6 ± 0.91
12,TTCCAAAATTGCACATGTACAAAATTCTCCAATATG [XGTACX_site3419],10.9 ± 0.62
13,TTTCGATTATGTTTTTGTACGCAATATATTAATTCT [XGTACX_site3634],11.5 ± 1
14,ATATAAAAAAAAAAAAGTACACATAAACAAATGCAT [XGTACX_site4241],11.7 ± 1
15,TTTTTTTTTTTTGTGCGTACATACCATTTTAATAAT [XGTACX_site2760],11.6 ± 0.92
16,GTATAACTTTTGCGCGTACACACATTTATCCTCTTT [CACACA_site208],11.7 ± 0.86
17,ATATTGTGTTATAAATGTACACAATTTCCTTTCATA [XGTACX_site7481],11.3 ± 0.79
18,TTAAAATTAAAATACGTACACACCTTATCTTTTTGG [CACACA_site7982],11.6 ± 0.81
19,GATGATAAAATATGTACACACAGTTTATACATTTTG [CACACA_site4055],11.3 ± 0.76
20,AAAATAATAAAAAACTGTACGAATTAAAAATTAACA [XGTACX_site8454],11.1 ± 0.8
21,CTTCCTTAGGAATGTACACACATATAAAATATGTTG [CACACA_site6355],11.4 ± 0.84
22,TAAAAATTAAAGTGTACACATATATATATATATATA [CACACA_site4781],11.6 ± 0.97
23,TTTATTAATTTATAGTGTACATATTAATAATATATT [XGTACX_site7949],11.3 ± 0.68

row,Sequence,gcPBM binding intensity (ln)
1,CCCACGTATATTTTGTGTACATAAATAAATAAATAA [XGTACX_site4046],11.6 ± 0.86
2,ATATATACCTATATTACACACTTCTTATTCTAAGAA [CACACA_site7421],9.865 ± 0.092
3,ATATATATATATATATGTACTTAATATTTCTTATTT [XGTACX_site6206],11 ± 0.76
4,AAGGATATAAAAAAACGTACGTACGATAATATAATT [XGTACX_site1292],11.6 ± 0.91
5,ATAATATAACACAAATGTACAAAAAATAAATAAATA [XGTACX_site385],10.7 ± 0.4
6,ATTTAAATACAAAATTGTACTTTTCTATATTTAACA [XGTACX_site6146],11.3 ± 0.64
7,TCATATTCCAAAAAAAAAAAAAAAAAAAAAAAAATA [CACACA_negctrl_site1293],9.66 ± 0.3
8,AATAATGTATGAAATAAACACACAAGTAAGTACATA [CACACA_site8776],11.7 ± 0.91
9,TTTATATATTTTAGGAGTACATTAAATTATACCTTA [XGTACX_site5600],11.5 ± 0.89
10,TTTCAAAGGAAATGGTGTACACAATTTTTCCTTTTT [XGTACX_site2340],11.7 ± 0.88
11,TACACAAAACATAAAAGTACATAATAATAAAGTTAA [XGTACX_site8872],11.3 ± 0.6
12,ACTACTCCATTAAGTAGTACACAAAAAAAAAAAATA [XGTACX_site7031],11.8 ± 1.1
13,TCGAACGTATCATGTGTACACACAAATTGTTTTTTT [CACACA_site8623],11.6 ± 0.86
14,GTATGTATGTATATATGTACACATTATTATTTAATG [XGTACX_site5802],11.6 ± 1
15,AAAAAAAAAAAAAACACACAGAAATATATATATATT [CACACA_site832],9.82 ± 0.33
16,TTATATTTATATTTATGTACATATTTTGTGTGAAAA [XGTACX_site2367],11.4 ± 0.97
17,TATAAATATATATTTTGTACTTAATATAAATTTATA [XGTACX_site7996],11 ± 0.62
18,ATAATTCCAAGAATTTCATATATCTGAATTTTAGGT [GTGCAC_negctrl_site283],9.61 ± 0.2
19,AAAAATATAATATAATGTACACAAAAAAAAAAAATC [XGTACX_site1427],11.4 ± 0.71
20,TATATTAAAAAAGAGGTGCATTCGTAAGAGGTTAAA [GTGCAC_site9720],10.05 ± 0.064
21,TAAATTATAATATGCACACAAAATGTTATATTAAAA [CACACA_site376],9.97 ± 0.26
22,TATTATATATATAGGTGTACGCATTTGTCCTTTATA [XGTACX_site1385],11.7 ± 1.1
23,CATCCACAAATATGTACACACATATATAAATATGTA [CACACA_site7407],11.4 ± 0.93

row,Sequence,gcPBM binding intensity (ln)
1,AAAAAATTAATATTGACACACATTTTTAAGAATAAT [CACACA_site239],10.1 ± 0.16
2,TATAATATGTTTGATGGTACACGTAAACACCTTGCA [XGTACX_site1643],11.1 ± 0.68
3,GGGGGTAGGGGAAGAAGTACAATGATCACTACAGTA [XGTACX_site1169],11.9 ± 1.3
4,TTCTTTTTAAATTACACACACATATAAATATGTATA [CACACA_site7618],10.04 ± 0.071
5,ATATTTAAAGAATAAGTGCAAAATGTAATTAATTTT [GTGCAC_site9901],10.065 ± 0.007
6,TATATAATATATATATGTACACATATACATTTTTAT [XGTACX_site2832],11.5 ± 0.97
7,GAATAATATGGACATACACACATATACATACATATA [CACACA_site2114],10.9 ± 0.51
8,ATATAAATATAAACATGTACATATATATATATATAT [XGTACX_site2824],11.1 ± 0.69
9,AATATATAAACACGTACACACACATATATGTATATA [CACACA_site9168],11.6 ± 1
10,AATTTTTTTTTATTGTGTACTTATTTTTTTATATTT [XGTACX_site917],11.7 ± 0.88
11,ATGTTTGATGCTACACGTACACACCTTGCAAATATT [XGTACX_site1644],11.6 ± 1
12,ATCATATGTATGGTGGTGCATTATGCATGAATTTTA [GTGCAC_site9798],10.1 ± 0.18
13,AATATAAAAAAAAAATGTACATATTATATATATATA [XGTACX_site5113],11.1 ± 0.72
14,ATAAATACATATAAAAGTACACACACACACATATAT [XGTACX_site1744],11.5 ± 0.93
15,TAAAAAAACATATATTGTACGGAGATAATAATTTTT [XGTACX_site2946],10.6 ± 0.31
16,TGACATATAAAATATTCACACACAAGTTATAGTTCT [CACACA_site9209],9.74 ± 0.11
17,AATAAATTCATGAATTGTACGTAATGATAACATGAA [XGTACX_site2591],11.3 ± 0.75
18,TTAAAATTATAATACGTACACACCTTATCTTTTTGG [CACACA_site278],11.5 ± 0.86
19,AAGATATGTACTAATACACACACATATATATATATA [CACACA_site8249],11.2 ± 0.79
20,TATATATTATACACGTGTACACATTATAACAATATA [XGTACX_site7799],11.7 ± 0.77
21,ATTTTTTTACAAAAATGTACACATGAAATATGTAAT [XGTACX_site1372],11.3 ± 0.69
22,TTTGTTGGTATGGTTACACACATTTAGGAAATAAAA [CACACA_site1411],10.4 ± 0.34
